Key:
Conditions in all cases: Compound Concentration (nM):1000
[1] = tested on: INSRR
[2] = tested on: INSR
[3] = tested on: IRAK1
[4] = tested on: IRAK3
[5] = tested on: IRAK4
[6] = tested on: ITK
[7] = tested on: JAK1(JH1domain-catalytic)
[8] = tested on: JAK1(JH2domain-pseudokinase)
[9] = tested on: JAK2(JH1domain-catalytic)
[10] = tested on: JAK3(JH1domain-catalytic)
[11] = tested on: T1, JNK1
T1 construct: gene MAPK8

[12] = tested on: T2, JNK2
T2 construct: gene MAPK9

[13] = tested on: T3, JNK3
T3 construct: gene MAPK10

[14] = tested on: KIT(A829P)
[15] = tested on: KIT(D816H)
[16] = tested on: KIT(D816V)
[17] = tested on: KIT(L576P)
[18] = tested on: KIT(V559D)
[19] = tested on: KIT(V559D,T670I)
[20] = tested on: KIT(V559D,V654A)
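Note: KINOMEscan scanMAX binding as percent activity remaining versus control; lower means stronger binding.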

SMILES	Percent Control [1]	Percent Control [2]	Percent Control [3]	Percent Control [4]	Percent Control [5]	Percent Control [6]	Percent Control [7]	Percent Control [8]	Percent Control [9]	Percent Control [10]	Percent Control [11]	Percent Control [12]	Percent Control [13]	Percent Control [14]	Percent Control [15]	Percent Control [16]	Percent Control [17]	Percent Control [18]	Percent Control [19]	Percent Control [20]
COc1cc(C)c(N(C)C(=O)CN(C)C)cc1Nc1nc(Nc2cccc(F)c2C(N)=O)c2cc[nH]c2n1 [GSK2219385]	2.9%	4.3%	95%	97%	95%	99%	88%	81%	100%	92%	88%	74%	83%	100%	60%	81%	100%	100%	100%	93%
CCS(=O)(=O)c1ccc(OC)c(Nc2ncc(-c3cccc(OC)c3)o2)c1 [GW580509X]	100%	95%	90%	100%	100%	100%	100%	97%	94%	62%	76%	89%	95%	83%	52%	42%	0%	2.3%	66%	79%
CCc1ccc(Oc2nccc(-c3c(-c4ccc(F)cc4)ncn3C3CCNCC3)n2)cc1 [SB-242719]	100%	77%	95%	95%	88%	100%	95%	100%	90%	100%	65%	15%	17%	94%	73%	100%	85%	95%	94%	74%
COc1ccc2cc(-c3c(-c4ccncc4)nc(-c4ccc(S(C)(=O)=O)cc4C)n3C)ccc2c1 [SB-633825]	89%	100%	68%	75%	81%	60%	100%	75%	72%	63%	73%	24%	20%	52%	46%	74%	77%	65%	88%	89%
O=C(Nc1n[nH]c2nc(-c3ccc(O)cc3)c(Br)cc12)C1CC1 [SB-725317]	100%	100%	56%	100%	89%	100%	60%	63%	24%	6.9%	35%	85%	80%	100%	100%	94%	56%	71%	100%	96%
CN1CCN(C(=O)c2ccc(NC(=O)Nc3ccc(N(C)c4ccnc(Nc5ccc(CS(C)(=O)=O)cc5)n4)cc3)cc2)CC1.Cl [GW830263A]	100%	61%	58%	0.1%	52%	98%	76%	13%	4.7%	5.4%	5.5%	19%	8.6%	0%	27%	23%	0%	0%	0.1%	9.1%
COc1cccc(-n2ncc3c(N/N=C/c4ccncc4)ncnc32)c1 [GW784752X]	100%	100%	37%	0%	99%	100%	100%	96%	66%	83%	99%	83%	96%	100%	46%	100%	84%	89%	38%	100%
C[C@@H](Oc1cc(-n2cnc3ccc(OC4CCN(C)CC4)cc32)sc1C(N)=O)c1ccccc1Cl [GSK579289A]	90%	64%	73%	83%	94%	77%	100%	75%	75%	7.2%	82%	98%	96%	49%	1.7%	48%	31%	30%	41%	95%
CC(C)COC(=O)c1ccc2c(c1)/C(=C/Nc1ccc(S(N)(=O)=O)cc1)C(=O)N2 [GW416981X]	100%	100%	50%	100%	100%	100%	100%	56%	63%	14%	44%	65%	71%	53%	20%	22%	57%	100%	100%	100%
CC1=C(C(=O)Nc2ccc3[nH]ncc3c2)C(c2ccc(Cl)c(Cl)c2)CC(=O)N1 (stereo not shown) [GSK299115A]	100%	100%	88%	56%	100%	74%	41%	86%	13%	9.3%	84%	73%	77%	79%	78%	94%	100%	100%	94%	100%
NS(=O)(=O)c1ccc(N/N=C2\C(=O)Nc3ccc(-c4cnco4)cc32)cc1 [GW276655]	83%	73%	79%	100%	90%	93%	100%	31%	54%	16%	87%	83%	83%	79%	69%	100%	55%	58%	100%	100%
NS(=O)(=O)c1ccc(N/N=C2\C(=O)Nc3ccc(C(=O)NCCc4c[nH]cn4)cc32)cc1 [GW300660X]	100%	96%	82%	100%	99%	100%	100%	20%	80%	64%	61%	89%	96%	85%	41%	94%	100%	100%	100%	100%
COc1ccc(COc2ccc(Cc3cnc(N)nc3N)cc2OC)cc1 [GW632580X]	100%	69%	99%	100%	95%	89%	100%	89%	92%	77%	85%	93%	94%	100%	68%	96%	93%	96%	100%	100%
COc1cccc(-c2c[nH]c3c(N/N=C/c4ccncc4)ncnc23)c1 [GW814408X]	100%	93%	23%	76%	59%	96%	75%	80%	31%	18%	99%	97%	90%	27%	12%	9.8%	2.1%	1.7%	12%	33%
COc1cc(C=NNc2ncnc3c2cnn3-c2ccccc2)ccc1O [GW513184X]	100%	100%	43%	28%	72%	100%	100%	84%	72%	81%	99%	94%	82%	100%	84%	40%	17%	35%	65%	74%
CCS(=O)(=O)c1ccc(OC)c(Nc2ncc(-c3cccc(F)c3)o2)c1 [GW621970X]	100%	100%	48%	100%	61%	100%	100%	98%	100%	75%	69%	92%	94%	63%	51%	39%	3%	4.8%	35%	90%
COc1ccc2[nH]c3c4[nH]c5ccc(OC)cc5c4c4c(c3c2c1)C(=O)NC4=O [GW296115X]	95%	66%	94%	66%	76%	89%	100%	39%	84%	47%	82%	55%	31%	15%	6.6%	1.7%	8.2%	9%	49%	66%
Cl.c1ccc(Cc2nc3ccc(Nc4ncnc5ccccc45)cc3[nH]2)cc1 [GR269666A]	100%	100%	100%	100%	100%	100%	100%	88%	100%	100%	91%	100%	100%	100%	100%	100%	100%	91%	100%	85%
CN(C)c1cc2c(Nc3ccc4c(cnn4Cc4ccccc4)c3)ncnc2cn1 [GW282974X]	100%	63%	100%	100%	100%	87%	100%	92%	100%	99%	87%	92%	82%	70%	62%	90%	100%	100%	96%	100%
Cl.O=C(O[C@H]1CN[C@H](C#Cc2cc3ncnc(Nc4ccc5c(cnn5Cc5ccccc5)c4)c3s2)C1)N1CCOCC1 [GSK200398A]	100%	77%	100%	77%	96%	100%	96%	91%	99%	90%	90%	91%	88%	100%	69%	100%	100%	100%	87%	100%

— article PMC7826789 (International Journal of Molecular Sciences, 2021)
